We go through 8 compounds from PubChem BioAssay (NCI).

This is part of a sample that, as a whole, favours compounds with a hit. Of some 83,000 tested, about 20% had one in any assay.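 Note: values are percent growth. 100 is the growth of untreated cells, values between 100 and 0 indicate rising inhibition; between -100 and 0 indicates cell death.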 Values without a mark were called inactive. Calls of active or inactive are those of the source. Rule for the calls: active = growth percent below 10; inactive = the rest.

What all share (assay): NCI-60 one-dose screen, 48 h (100 = growth as untreated, 0 = no growth, -100 = all killed)
In one assay the test system is HCT-15 colon. Conditions: 10 µM unless noted.
For a further assay, the system named is HT29 colon. Conditions: 10 µM unless noted.
The subject of a further assay is SNB-75 CNS. The conditions noted are these: 10 µM unless noted.
In another assay the test system is SNB-19 CNS. Conditions: 10 µM unless noted.
The subject of the next assay is U251 CNS. The conditions noted are these: 10 µM unless noted.
The next assay relates to PC-3 prostate. The conditions noted are these: 10 µM unless noted.
Another assay relates to SK-MEL-5 melanoma. Conditions: 10 µM unless noted.
Another assay relates to UACC-62 melanoma. Conditions: 10 µM unless noted.
A further assay deals with LOX IMVI melanoma. The conditions noted are these: 10 µM unless noted.
Another assay deals with SK-MEL-28 melanoma. Conditions: 10 µM unless noted.
The test system of a further assay is SK-MEL-2 melanoma. Conditions: 10 µM.
The next assay deals with EKVX NSCLC. The conditions noted are these: 10 µM unless noted.
In a further assay the test system is SN12C renal. The conditions noted are these: 10 µM unless noted.
A further assay has as its system TK-10 renal. Conditions: 10 µM unless noted.
A further assay deals with ACHN renal. The conditions noted are these: 10 µM unless noted.
The next assay deals with CAKI-1 renal. Conditions: 10 µM unless noted.
A further assay relates to CCRF-CEM leukemia. The conditions noted are these: 10 µM unless noted.
The subject of a further assay is MOLT-4 leukemia. The conditions noted are these: 10 µM unless noted.
For the next assay, the system named is UO-31 renal. The conditions noted are these: 10 µM unless noted.
The next assay deals with A498 renal. The conditions noted are these: 10 µM unless noted.

`ClCc1ccc(-c2ccc(Cn3cnc4c(Cl)nc(Cl)nc43)cc2)cc1`: the growth in the assay on HCT-15 colon was -44.3% (active); in the assay with HT29 colon, 0.0492% (active); in the assay on SNB-75 CNS, -26.9% (active); with SNB-19 CNS, 0.603% (active); in the assay on U251 CNS, -79.2% (active); with PC-3 prostate, -95.6% (active). Besides, the growth in the assay on SK-MEL-5 melanoma was -67.7% (active); in the assay on UACC-62 melanoma, -13.6% (active); in the assay on LOX IMVI melanoma it was -70.8% (active); in the assay with SK-MEL-28 melanoma, -29.4% (active); with SK-MEL-2 melanoma it was 46.1%; with EKVX NSCLC it was -57.9% (active). Also, the growth with SN12C renal is 26.1%; in the assay on TK-10 renal, -67.8% (active); in the assay on ACHN renal, -21% (active); with CAKI-1 renal, -98.8% (active); in the assay on CCRF-CEM leukemia, -31.1% (active); in the assay with MOLT-4 leukemia, 4.29% (active).

As for `CC1(C=O)NC(=O)NC1=O` (configuration not stated), the growth in the assay with HCT-15 colon was 101%; in the assay on HT29 colon, 99.2%; in the assay on SNB-75 CNS, 92.8%; with SNB-19 CNS it was 103%; with U251 CNS it was 82%; in the assay on PC-3 prostate it was 88%. The growth with SK-MEL-5 melanoma is 102%; with UACC-62 melanoma, 99.2%; in the assay with LOX IMVI melanoma, 100%; with SK-MEL-28 melanoma it was 112%; in the assay on SK-MEL-2 melanoma, 106%; with EKVX NSCLC, 99.6%. Further, the growth in the assay with SN12C renal is 97.8%; in the assay on TK-10 renal, 100%; in the assay with ACHN renal, 104%; in the assay on CAKI-1 renal, 98.6%; in the assay on CCRF-CEM leukemia, 95.7%; with MOLT-4 leukemia, 89.9%.

With `COc1cc2c(cc1OCCCCCN1CCN(c3ncnc4ccccc34)CC1)N=CC1CCCN1C2=O` (configuration not stated), the growth in the assay with HCT-15 colon is 0.198% (active); in the assay with HT29 colon, 8.89% (active); with SNB-75 CNS, -50.2% (active); in the assay on SNB-19 CNS it was 12.6%; in the assay on U251 CNS, 2.18% (active); in the assay on PC-3 prostate it was -38.6% (active). The growth with SK-MEL-5 melanoma is -80.6% (active); in the assay on UACC-62 melanoma, -90.4% (active); with LOX IMVI melanoma it was -49.2% (active); in the assay on SK-MEL-28 melanoma, -14.6% (active); in the assay on SK-MEL-2 melanoma it was 1.29% (active); with EKVX NSCLC, -41.5% (active). Besides, the growth in the assay on SN12C renal is 1.92% (active); in the assay with TK-10 renal it was -21.4% (active); in the assay with ACHN renal, 1.61% (active); in the assay with CAKI-1 renal, -18.1% (active); in the assay on CCRF-CEM leukemia it was -37.2% (active); in the assay on MOLT-4 leukemia it was 0.399% (active).

With `CC(C)=CCc1cc2c(cc1O)C1=C(C(=O)C3=C(NCCS3(=O)=O)C1=O)C(C=C(C)C)O2` (configuration not stated), the growth in the assay with HCT-15 colon was 39.8%; in the assay on HT29 colon it was 47.9%; in the assay on SNB-75 CNS it was 71.4%; in the assay with SNB-19 CNS, 31.7%; in the assay on U251 CNS, 1.89% (active); with PC-3 prostate, 16.4%. Besides, the growth with SK-MEL-5 melanoma is 5.34% (active); in the assay on UACC-62 melanoma, 28.2%; in the assay with LOX IMVI melanoma, 4.56% (active); in the assay with SK-MEL-28 melanoma it was 24.3%; with SK-MEL-2 melanoma, 19.3%; in the assay on EKVX NSCLC it was 48.6%. For the same compound, the growth was -43.3% (active) in the assay on SN12C renal; 41.6% in the assay on UO-31 renal; 122% in the assay on TK-10 renal; 94.9% in the assay on A498 renal; 0.962% (active) in the assay with CCRF-CEM leukemia.

As to `COc1cc2c(cc1OCCCCCCN1CCN(c3ncnc4ccccc34)CC1)N=CC1CCCN1C2=O` (configuration not stated), the growth with HCT-15 colon is -2.53% (active); with HT29 colon, 10.9%; with SNB-75 CNS, -46.9% (active); with SNB-19 CNS, 17%; in the assay on U251 CNS, 0.0332% (active); in the assay on PC-3 prostate, -23.1% (active). Moreover, the growth was -87.2% (active) in the assay on SK-MEL-5 melanoma; -95.8% (active) with UACC-62 melanoma; -51.1% (active) in the assay with LOX IMVI melanoma; -4.17% (active) with SK-MEL-28 melanoma; 3.62% (active) with SK-MEL-2 melanoma; -8.7% (active) in the assay with EKVX NSCLC. Moreover, the growth was -10.4% (active) with SN12C renal; 1.29% (active) with TK-10 renal; 0.483% (active) in the assay on ACHN renal; -19.6% (active) with CAKI-1 renal; -32.8% (active) with CCRF-CEM leukemia; -32.1% (active) in the assay with MOLT-4 leukemia.

With `Nc1nc(N)c2cc(CNc3ccc(C(=O)NC(CC(=O)O)C(=O)O)cc3)ccc2n1` (configuration not stated), the growth was 36.9% with HCT-15 colon; 19.8% in the assay on HT29 colon; 52.8% with SNB-75 CNS; 43.4% in the assay with SNB-19 CNS; 38.1% with U251 CNS; 31.2% with PC-3 prostate. The growth in the assay on SK-MEL-5 melanoma was 21.8%; in the assay on UACC-62 melanoma, 3.72% (active); in the assay with LOX IMVI melanoma it was 15.2%; in the assay with SK-MEL-28 melanoma it was 54.3%; in the assay on SK-MEL-2 melanoma, 72.3%; in the assay on EKVX NSCLC, 43.2%. The growth with SN12C renal was 15.5%; in the assay on UO-31 renal it was 35.8%; in the assay on TK-10 renal, 61.2%; in the assay on ACHN renal, 25.9%; in the assay with CCRF-CEM leukemia it was 23%.

`CCCCCCC1(/C=N/NC(N)=O)NC(=O)NC1=O` (configuration not stated): the growth is 98.3% in the assay on HCT-15 colon; 76.9% with HT29 colon; 82.2% in the assay on SNB-75 CNS; 105% with SNB-19 CNS; 94.3% with U251 CNS; 91.8% in the assay with PC-3 prostate. For the same compound, the growth with SK-MEL-5 melanoma was 96.9%; in the assay on UACC-62 melanoma, 99%; in the assay with LOX IMVI melanoma it was 97.4%; with SK-MEL-28 melanoma it was 106%; in the assay with SK-MEL-2 melanoma it was 98.8%; in the assay on EKVX NSCLC, 91.8%. Also, the growth in the assay with SN12C renal is 105%; with UO-31 renal it was 87.2%; in the assay with TK-10 renal it was 99.1%; in the assay on CAKI-1 renal, 91.7%; with CCRF-CEM leukemia, 102%; with MOLT-4 leukemia, 101%.

Take `C=C1C(=O)O[C@H]2[C@H]1CC/C(Cn1cc(-c3cc(C)c(C)cc3C)nn1)=C\CC[C@@]1(C)O[C@@H]21`: the growth in the assay with HCT-15 colon was -82.6% (active); with HT29 colon it was -67.9% (active); in the assay on SNB-75 CNS it was 29%; in the assay with SNB-19 CNS, 41.8%; in the assay on U251 CNS it was 12.8%; with PC-3 prostate it was -69.7% (active). Further, the growth with SK-MEL-5 melanoma was 7.44% (active); with UACC-62 melanoma, -82% (active); with LOX IMVI melanoma, -95% (active); in the assay on SK-MEL-28 melanoma it was -76.3% (active); in the assay on SK-MEL-2 melanoma, -12.9% (active); in the assay on EKVX NSCLC, -79.9% (active). For the same compound, the growth with SN12C renal was -34.6% (active); in the assay with UO-31 renal, -98.3% (active); in the assay on TK-10 renal, -98.9% (active); in the assay with CAKI-1 renal, -93.7% (active); in the assay on CCRF-CEM leukemia, -13.8% (active); with MOLT-4 leukemia it was -19.2% (active).
